In the supplement of paper PMC11732987, “Enantioselective OTUD7B fragment discovery through chemoproteomics screening and high-throughput optimisation” (Communications Chemistry, 2025):

How the values were obtained:
Test in all cases: log2 ratio of Biotin-Ahx-Ub-VS probe labelling (fragment/DMSO); higher = less target engagement (more negative = stronger competition), active = hit call of the paper (q ≤ 0.05, log2 ratio ≤ -1)
Details in all cases: compound concentration: 200 uM; treatment time: 3 h
USP19 = biological target: T1, USP19 (UniProt O94966)
T1 sequence (whole entry): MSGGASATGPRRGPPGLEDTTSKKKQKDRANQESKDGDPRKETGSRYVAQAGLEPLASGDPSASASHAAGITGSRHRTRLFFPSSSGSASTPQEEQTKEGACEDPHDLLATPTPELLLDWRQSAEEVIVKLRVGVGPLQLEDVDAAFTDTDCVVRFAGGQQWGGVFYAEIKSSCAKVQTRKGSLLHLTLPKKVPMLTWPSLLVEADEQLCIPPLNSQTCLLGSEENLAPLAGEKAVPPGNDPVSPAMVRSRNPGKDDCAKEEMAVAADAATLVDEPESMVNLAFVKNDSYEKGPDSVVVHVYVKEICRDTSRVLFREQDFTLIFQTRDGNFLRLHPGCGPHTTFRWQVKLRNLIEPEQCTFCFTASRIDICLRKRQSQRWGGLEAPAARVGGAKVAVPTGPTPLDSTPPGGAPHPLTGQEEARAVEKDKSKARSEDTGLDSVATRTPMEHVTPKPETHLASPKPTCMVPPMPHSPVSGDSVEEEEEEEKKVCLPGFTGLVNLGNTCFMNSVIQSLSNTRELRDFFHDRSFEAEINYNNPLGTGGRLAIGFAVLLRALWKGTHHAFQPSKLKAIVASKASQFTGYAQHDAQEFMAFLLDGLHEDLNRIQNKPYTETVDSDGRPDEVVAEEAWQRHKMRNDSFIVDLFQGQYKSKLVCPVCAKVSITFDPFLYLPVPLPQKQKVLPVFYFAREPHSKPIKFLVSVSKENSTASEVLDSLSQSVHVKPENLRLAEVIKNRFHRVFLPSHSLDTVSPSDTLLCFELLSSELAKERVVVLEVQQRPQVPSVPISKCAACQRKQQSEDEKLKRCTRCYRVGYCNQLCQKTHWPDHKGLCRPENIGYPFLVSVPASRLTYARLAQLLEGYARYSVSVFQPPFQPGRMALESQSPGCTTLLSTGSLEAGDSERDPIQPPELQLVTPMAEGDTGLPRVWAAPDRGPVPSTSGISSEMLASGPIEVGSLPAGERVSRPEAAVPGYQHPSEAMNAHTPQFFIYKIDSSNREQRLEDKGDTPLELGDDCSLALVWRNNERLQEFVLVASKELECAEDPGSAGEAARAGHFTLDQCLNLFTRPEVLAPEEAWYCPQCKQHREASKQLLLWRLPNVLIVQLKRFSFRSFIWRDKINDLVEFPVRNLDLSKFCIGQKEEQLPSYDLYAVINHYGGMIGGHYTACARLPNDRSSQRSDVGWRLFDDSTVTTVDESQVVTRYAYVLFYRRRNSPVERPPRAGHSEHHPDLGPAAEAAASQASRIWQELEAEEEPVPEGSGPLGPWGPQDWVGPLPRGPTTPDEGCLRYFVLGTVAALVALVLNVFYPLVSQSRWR
How it was run: (§1)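 HEK293T lysate (495 µg per sample, in Tris/CHAPS/IGEPAL buffer with protease inhibitors) was exposed in triplicate for 3 h to fragment at 200 µM or to vehicle, then to Biotin-Ahx-Ub-VS at 0.5 µM final for 1 h. Labelled DUBs were enriched on NeutrAvidin, digested with LysC and trypsin, and analysed by diaPASEF LC-MS/MS. Spectronaut label-free quantities were normalised to the global median, and values are average log2 ratios of fragment over vehicle from an unpaired t-test. Only proteins with ≥2 unique peptides were used.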

USP22 = biological target: T2, USP22 (UniProt Q9UPT9)
T2 sequence (whole entry): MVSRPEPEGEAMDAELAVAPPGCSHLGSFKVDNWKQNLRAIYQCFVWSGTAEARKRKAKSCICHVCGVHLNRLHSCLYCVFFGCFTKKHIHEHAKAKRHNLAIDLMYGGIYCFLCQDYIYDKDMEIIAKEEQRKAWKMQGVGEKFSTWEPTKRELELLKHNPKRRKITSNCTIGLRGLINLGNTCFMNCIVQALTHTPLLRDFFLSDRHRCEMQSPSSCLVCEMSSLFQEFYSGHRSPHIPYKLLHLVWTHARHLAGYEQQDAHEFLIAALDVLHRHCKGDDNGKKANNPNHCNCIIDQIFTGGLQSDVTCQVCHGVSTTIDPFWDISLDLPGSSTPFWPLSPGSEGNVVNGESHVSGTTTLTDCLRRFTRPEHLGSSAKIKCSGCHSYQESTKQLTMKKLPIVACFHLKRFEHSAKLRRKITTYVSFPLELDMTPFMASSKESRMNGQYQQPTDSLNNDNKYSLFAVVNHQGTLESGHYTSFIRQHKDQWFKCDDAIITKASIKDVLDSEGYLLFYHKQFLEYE
How it was run: as §1

USP24 = USP24 (UniProt Q9UPU5)
How it was run: as §1

USP25 = biological target: T3, USP25 (UniProt Q9UHP3)
T3 sequence (whole entry): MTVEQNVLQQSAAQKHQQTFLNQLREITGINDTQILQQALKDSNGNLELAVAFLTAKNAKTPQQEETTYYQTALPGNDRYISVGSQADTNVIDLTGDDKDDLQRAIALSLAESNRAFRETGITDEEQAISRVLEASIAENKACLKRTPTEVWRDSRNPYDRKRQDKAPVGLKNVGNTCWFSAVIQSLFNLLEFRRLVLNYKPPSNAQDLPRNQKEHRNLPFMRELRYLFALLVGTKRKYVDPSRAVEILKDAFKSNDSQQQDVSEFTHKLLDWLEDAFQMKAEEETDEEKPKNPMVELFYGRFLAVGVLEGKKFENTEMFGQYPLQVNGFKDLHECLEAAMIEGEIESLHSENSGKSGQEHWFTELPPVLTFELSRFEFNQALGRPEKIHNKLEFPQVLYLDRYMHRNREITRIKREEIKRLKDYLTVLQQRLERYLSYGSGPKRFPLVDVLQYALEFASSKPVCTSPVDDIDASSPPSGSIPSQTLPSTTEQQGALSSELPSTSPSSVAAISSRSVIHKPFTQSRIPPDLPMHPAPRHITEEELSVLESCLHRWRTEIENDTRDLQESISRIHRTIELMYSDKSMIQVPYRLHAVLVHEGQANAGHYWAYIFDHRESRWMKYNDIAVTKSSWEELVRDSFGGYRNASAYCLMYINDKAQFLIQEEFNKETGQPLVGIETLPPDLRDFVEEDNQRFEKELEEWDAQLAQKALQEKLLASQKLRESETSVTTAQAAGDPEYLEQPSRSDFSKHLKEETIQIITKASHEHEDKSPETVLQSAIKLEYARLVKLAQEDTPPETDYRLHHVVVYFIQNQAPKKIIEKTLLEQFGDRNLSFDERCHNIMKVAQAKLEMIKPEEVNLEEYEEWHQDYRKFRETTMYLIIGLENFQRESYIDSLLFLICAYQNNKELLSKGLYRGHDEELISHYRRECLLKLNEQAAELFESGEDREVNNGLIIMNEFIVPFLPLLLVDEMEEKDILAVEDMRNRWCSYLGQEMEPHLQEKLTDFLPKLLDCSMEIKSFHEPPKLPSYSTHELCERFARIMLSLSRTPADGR
How it was run: as §1

USP28 = biological target: T4, USP28 (UniProt Q96RU2)
T4 sequence (whole entry): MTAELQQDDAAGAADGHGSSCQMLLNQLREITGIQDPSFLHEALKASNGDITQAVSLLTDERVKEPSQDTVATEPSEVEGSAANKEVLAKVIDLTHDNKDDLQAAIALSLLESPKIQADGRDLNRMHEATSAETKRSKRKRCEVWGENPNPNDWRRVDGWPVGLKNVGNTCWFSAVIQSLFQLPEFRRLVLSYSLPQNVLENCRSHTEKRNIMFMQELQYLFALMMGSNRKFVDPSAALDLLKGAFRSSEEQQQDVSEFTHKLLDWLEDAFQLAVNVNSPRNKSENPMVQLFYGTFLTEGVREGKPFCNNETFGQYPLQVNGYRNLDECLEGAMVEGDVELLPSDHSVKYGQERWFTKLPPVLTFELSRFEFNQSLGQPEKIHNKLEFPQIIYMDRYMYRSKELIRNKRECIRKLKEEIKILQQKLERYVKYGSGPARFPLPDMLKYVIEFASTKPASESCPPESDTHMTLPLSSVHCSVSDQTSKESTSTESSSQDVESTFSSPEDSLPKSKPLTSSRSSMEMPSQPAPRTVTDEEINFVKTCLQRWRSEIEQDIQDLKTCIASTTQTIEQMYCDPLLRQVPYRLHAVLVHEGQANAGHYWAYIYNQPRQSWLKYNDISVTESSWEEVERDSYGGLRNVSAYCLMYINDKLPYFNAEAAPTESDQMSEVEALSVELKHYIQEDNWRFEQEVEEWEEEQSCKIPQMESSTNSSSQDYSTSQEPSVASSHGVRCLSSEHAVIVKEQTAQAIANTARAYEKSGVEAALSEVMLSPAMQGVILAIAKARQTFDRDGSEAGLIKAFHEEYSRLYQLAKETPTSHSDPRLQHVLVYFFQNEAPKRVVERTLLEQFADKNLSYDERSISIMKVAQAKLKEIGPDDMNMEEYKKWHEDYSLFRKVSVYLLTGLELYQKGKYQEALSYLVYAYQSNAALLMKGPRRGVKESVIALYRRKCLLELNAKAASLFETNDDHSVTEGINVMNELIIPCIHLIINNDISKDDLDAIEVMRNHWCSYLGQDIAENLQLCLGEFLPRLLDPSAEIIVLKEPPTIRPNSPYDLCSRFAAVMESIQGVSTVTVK
How it was run: as §1

Measured: log2 ratio of Biotin-Ahx-Ub-VS probe labelling

Sequence of USP24 (Q9UPU5 whole entry): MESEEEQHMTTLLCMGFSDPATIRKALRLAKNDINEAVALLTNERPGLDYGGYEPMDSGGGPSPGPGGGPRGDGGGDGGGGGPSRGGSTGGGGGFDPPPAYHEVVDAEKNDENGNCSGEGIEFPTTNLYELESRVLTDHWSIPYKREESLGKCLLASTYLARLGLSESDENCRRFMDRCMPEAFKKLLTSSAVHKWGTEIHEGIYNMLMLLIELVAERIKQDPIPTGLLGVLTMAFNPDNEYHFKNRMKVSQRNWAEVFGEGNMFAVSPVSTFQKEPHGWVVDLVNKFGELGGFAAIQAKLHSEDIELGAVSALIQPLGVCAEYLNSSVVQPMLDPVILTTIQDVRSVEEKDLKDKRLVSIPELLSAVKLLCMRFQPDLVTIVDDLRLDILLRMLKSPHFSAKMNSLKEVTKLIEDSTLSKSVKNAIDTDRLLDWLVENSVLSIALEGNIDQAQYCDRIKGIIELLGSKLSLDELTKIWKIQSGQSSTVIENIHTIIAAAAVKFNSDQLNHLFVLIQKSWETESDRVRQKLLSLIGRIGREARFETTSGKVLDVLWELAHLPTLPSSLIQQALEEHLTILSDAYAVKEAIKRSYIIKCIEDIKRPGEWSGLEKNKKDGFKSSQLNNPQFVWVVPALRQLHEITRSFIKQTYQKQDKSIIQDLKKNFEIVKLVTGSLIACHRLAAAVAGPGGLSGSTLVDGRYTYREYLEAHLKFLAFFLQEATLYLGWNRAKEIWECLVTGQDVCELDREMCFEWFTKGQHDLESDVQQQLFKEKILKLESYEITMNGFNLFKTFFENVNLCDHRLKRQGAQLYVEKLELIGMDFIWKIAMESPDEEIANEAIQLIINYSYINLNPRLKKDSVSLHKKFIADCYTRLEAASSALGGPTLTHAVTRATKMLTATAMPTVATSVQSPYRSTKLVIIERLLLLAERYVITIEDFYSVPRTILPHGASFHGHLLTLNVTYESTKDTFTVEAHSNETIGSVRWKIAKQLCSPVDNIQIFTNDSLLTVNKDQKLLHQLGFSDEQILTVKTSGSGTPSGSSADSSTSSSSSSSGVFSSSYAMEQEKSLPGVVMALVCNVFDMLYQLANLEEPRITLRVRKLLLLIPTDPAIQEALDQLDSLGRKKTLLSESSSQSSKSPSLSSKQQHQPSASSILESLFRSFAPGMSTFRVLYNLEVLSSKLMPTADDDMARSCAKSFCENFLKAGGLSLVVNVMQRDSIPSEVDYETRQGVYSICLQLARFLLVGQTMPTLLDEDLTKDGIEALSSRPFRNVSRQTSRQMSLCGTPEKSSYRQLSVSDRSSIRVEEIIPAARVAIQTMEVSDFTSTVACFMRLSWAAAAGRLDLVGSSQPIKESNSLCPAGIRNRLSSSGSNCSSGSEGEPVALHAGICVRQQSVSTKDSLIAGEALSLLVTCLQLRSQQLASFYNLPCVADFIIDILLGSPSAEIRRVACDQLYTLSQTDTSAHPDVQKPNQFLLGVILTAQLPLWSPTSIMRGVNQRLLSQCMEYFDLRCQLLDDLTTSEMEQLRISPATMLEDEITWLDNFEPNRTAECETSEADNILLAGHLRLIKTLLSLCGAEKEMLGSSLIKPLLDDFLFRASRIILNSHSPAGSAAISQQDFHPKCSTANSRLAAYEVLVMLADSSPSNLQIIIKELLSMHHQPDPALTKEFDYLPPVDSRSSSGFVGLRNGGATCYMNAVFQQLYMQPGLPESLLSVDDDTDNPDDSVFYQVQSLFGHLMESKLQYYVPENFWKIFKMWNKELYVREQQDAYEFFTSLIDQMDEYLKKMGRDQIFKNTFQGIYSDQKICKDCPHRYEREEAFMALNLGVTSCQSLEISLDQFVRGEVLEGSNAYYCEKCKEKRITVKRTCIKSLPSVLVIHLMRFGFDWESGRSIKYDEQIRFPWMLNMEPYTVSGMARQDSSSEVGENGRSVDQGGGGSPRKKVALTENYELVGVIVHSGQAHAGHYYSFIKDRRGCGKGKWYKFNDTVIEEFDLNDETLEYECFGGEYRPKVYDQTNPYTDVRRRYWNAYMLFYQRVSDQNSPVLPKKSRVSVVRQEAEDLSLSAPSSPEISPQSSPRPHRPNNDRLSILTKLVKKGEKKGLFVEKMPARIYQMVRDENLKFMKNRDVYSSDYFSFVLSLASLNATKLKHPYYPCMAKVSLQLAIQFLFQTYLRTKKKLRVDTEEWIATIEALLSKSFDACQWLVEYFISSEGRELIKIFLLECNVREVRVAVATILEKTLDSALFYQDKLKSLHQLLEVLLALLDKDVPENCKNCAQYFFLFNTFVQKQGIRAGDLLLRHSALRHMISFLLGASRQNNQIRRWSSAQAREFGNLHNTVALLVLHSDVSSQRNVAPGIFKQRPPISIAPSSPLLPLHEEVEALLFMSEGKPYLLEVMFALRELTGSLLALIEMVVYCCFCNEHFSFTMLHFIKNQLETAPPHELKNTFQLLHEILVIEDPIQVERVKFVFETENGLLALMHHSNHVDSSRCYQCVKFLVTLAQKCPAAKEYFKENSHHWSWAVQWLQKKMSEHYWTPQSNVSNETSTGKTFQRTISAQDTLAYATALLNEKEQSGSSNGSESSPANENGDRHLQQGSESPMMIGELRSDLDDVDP

O=C(CCl)N1CCN2C(=O)CCC2C1 (stereo not given)
inactive: USP19 0.0407 | USP22 -0.0658 | USP24 0.14 | USP25 -0.508 | USP28 -0.38
